# JMJD2A Tudor inh: qHTS Assay for Inhibitors of JMJD2A-Tudor Domain. AID 504339, 2011. hit rate 4.4% among 390,000. AlphaScreen JMJD2A-Tudor / H3K4me3 peptide binding. Potency, µM (top dose mostly 114 µM), for inactives: top-dose activity change, negative = inhibition, actives largely listed as inhibitors. Lysine-specific demethylase 4A (Homo sapiens), O75164; further: on the % scale 0 is the no-effect control and ±100 the full control effect; nearly all actives have a fitted effect of over 50% in size
# BAZ2B block: qHTS Assay for Inhibitors of BAZ2B. hit rate 4.4% among 360,000. Potency, µM (doses to about 114 µM), without a hit: top-dose activity change, negative = inhibition, hits mostly inhibitors. AlphaScreen BAZ2B-H3K14Ac peptide displacement. AID 504333, 2011; further: on the % scale 0 is the no-effect control and ±100 the full control effect; nearly all actives have a fitted effect of over 60% in size
# Target sequence (Q9UIF8 whole entry, looked up): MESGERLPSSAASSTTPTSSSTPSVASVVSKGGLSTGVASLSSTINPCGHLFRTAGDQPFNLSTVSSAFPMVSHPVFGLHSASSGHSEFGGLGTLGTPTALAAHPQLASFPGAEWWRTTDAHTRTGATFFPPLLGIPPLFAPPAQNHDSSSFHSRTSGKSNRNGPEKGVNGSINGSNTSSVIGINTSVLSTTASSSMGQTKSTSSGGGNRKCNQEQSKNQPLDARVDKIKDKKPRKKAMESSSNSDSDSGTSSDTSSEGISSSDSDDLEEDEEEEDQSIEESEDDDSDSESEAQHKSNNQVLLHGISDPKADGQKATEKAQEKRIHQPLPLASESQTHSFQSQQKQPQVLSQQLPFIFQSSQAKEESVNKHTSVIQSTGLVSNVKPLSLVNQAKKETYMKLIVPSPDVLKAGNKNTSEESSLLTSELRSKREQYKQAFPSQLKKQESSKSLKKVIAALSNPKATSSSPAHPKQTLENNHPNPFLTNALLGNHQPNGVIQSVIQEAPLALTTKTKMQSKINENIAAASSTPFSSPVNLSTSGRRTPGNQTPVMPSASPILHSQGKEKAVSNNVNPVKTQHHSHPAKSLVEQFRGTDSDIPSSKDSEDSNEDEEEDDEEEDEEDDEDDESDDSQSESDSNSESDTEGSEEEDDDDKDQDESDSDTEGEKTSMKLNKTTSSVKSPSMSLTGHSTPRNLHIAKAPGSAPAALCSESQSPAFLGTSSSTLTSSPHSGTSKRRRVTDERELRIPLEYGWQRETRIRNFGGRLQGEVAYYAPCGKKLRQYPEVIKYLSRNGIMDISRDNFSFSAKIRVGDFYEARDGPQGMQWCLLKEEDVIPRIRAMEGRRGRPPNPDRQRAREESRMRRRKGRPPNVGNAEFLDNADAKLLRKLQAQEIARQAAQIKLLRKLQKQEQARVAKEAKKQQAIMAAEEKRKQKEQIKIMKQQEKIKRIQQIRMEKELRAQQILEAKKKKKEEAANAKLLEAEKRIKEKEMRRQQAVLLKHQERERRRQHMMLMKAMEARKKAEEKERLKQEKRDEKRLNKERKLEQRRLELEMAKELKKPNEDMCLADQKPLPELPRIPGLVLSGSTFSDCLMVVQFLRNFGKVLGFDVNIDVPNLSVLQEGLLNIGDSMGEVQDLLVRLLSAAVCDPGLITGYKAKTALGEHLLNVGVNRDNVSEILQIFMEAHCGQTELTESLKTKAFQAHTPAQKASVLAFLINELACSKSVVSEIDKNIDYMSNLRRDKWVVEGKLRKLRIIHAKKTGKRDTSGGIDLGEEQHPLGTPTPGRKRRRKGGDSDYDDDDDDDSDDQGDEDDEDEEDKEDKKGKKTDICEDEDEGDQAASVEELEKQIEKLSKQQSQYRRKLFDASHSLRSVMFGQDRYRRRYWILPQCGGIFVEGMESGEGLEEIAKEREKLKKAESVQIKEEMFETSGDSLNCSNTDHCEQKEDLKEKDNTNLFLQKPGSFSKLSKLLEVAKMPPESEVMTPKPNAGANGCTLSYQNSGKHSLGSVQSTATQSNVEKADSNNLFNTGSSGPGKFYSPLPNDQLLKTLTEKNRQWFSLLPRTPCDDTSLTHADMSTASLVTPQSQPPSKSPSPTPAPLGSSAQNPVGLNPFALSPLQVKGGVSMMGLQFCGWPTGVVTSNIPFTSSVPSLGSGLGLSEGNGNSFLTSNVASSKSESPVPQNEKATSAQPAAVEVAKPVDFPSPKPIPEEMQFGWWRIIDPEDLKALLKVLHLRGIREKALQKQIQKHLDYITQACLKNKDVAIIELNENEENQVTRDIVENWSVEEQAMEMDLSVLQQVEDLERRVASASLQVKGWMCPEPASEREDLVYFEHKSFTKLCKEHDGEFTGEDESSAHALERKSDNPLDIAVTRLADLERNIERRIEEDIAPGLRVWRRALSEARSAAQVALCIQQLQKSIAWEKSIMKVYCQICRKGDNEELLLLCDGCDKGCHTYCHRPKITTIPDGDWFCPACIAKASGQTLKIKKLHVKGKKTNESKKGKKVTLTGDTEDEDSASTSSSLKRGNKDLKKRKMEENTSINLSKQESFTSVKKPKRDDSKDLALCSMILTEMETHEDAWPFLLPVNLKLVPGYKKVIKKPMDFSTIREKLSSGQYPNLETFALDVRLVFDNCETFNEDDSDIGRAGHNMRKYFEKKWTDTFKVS
#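 BAZ2B (50 nM) with biotin-H3(5-23)K14Ac peptide (50 nM) in PBS pH 7.4, 0.01% Tween-20, preformed 30 min, then compound 30 min at room temperature; top concentration 110uM. AlphaScreen streptavidin donor/nickel chelate acceptor beads (10 ug/mL final), 20 min dark, signal read.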
# G9a block: qHTS Assay for Inhibitors of Histone Lysine Methyltransferase G9a; Histone-lysine N-methyltransferase EHMT2 (Homo sapiens), Q96KQ7; G9a H3K9 monomethylation, AlphaScreen, 2 h; Potency, µM (doses to about 102 µM), without a hit: top-dose activity, negative = inhibition, actives largely listed as inhibitors; hit rate 8.8% among 350,000; AID 504332, 2011; further: on the % scale 0 is the no-effect control and ±100 the full control effect; nearly all actives have a fitted effect of over 75% in size
#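 Signal arises when biotinylated H3K9 peptide, once monomethylated, bridges streptavidin donor and antibody-captured acceptor beads. Enzyme at 20 nM was preincubated 15 min with test compounds; peptide 500 nM and SAM 20 uM then reacted for 2 h.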
# HP1b binding inh: HTS for Inhibitors of HP1-beta Chromodomain Interactions with Methylated Histone Tails | Chromobox protein homolog 1 (Homo sapiens), P83916 | AlphaScreen HP1-beta / biotin-H3K9me3 peptide binding | Potency, µM (doses to about 114 µM), inactives show top-dose activity change, negative = inhibition, actives largely listed as inhibitors | hit rate 0.56% among 390,000 | AID 540317, 2011; further: nearly all actives have a fitted effect of over 70% in size
#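 AlphaScreen: HP1-beta (50 nM) preformed 30 min with biotin-H3(1-18)K9me3 peptide (50 nM) in PBS pH 7.4, 0.01% Tween-20. Compound added for 30 min at RT, then streptavidin donor/nickel chelate acceptor beads (10 ug/mL) for 30 min.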
# L3MBTL1 block: qHTS Assay for the Inhibitors of L3MBTL1 | AlphaScreen L3MBTL1–H3K9me1 peptide binding | Potency, µM (titrated, usually from 57.1 µM), for inactives: at the highest dose activity, negative = inhibition, most hits filed as inhibitors | hit rate 0.66% among 230,000 | Lethal(3)malignant brain tumor-like protein 1 (Homo sapiens), Q9Y468; further: on the % scale 0 is the no-effect control and ±100 the full control effect; nearly all actives have a fitted effect of over 60% in size
#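 AlphaScreen assay: L3MBTL1 (50 nM final) was preincubated 30 min at room temperature with biotinylated H3(1-15)K9me1 peptide (75 nM final), then 30 min with library compounds; streptavidin donor and nickel chelate acceptor beads (10 ug/mL final) added, 30 min dark.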
# * marks the source's active call; other numbers are inactive results; ? = inconclusive; . = not tested or not shown; [ ] = dose if it differs, or a comment. Most compounds without a hit are left out; they make up all but 11% or so of the library. The call rests on the fitted dose curve; in most records, active means well fitted inhibition curve with a large enough effect; inconclusive means small, poorly fitted or top-dose-only effect; inactive means no such curve, though single readings can be large or run the other way. Potency means the concentration at half of the fitted maximal effect.
SMILES,JMJD2A Tudor inh,BAZ2B block,G9a block,HP1b binding inh,L3MBTL1 block
CCN(CC)C(=O)C1CCCN(Cc2ccc3ccccc3c2)C1 (configuration not stated),22µM*,?,?,3%,-4%
COCCn1c(-c2ccc(OC)cc2)c(-c2ccc(OC)cc2)oc1=O,-14%,35µM*,-21%[2.33 µM],-12%,.
Cc1ccc(F)cc1NCC(=O)Nc1ccc(Cl)cc1F,-2%,-2%,25%,23%,9%
COc1cccc2sc(N(Cc3cccnc3)C(=O)C3CCCCC3)nc12,-29%,-24%,-28%[59 µM],36%,.
CCCOc1ccccc1OCC(=O)Nc1cc(Cl)ccc1-n1cncn1,-1%,5%,45µM*,18%,3%
CCOc1ccc(CNC(=O)c2ccc(-c3nc(CS(=O)(=O)c4ccccc4)c(C)o3)cc2)cc1,-7%,-18%,-25%[59 µM],23%,.
Cc1ccc(-c2nc(C)c(CCNC(=O)C(=O)Nc3ccc4c(c3)OCCO4)s2)cc1,-3%,0%,6%[59 µM],27%[57 µM],.
Cc1ccc(NC(=O)C2CCCN(c3nc4ccccc4s3)C2)c(C)c1 (configuration not stated),-3%,-28%,1%[59 µM],36%,.
CC(=O)N1CN(Cc2ccccn2)Cc2c1sc1c2CCCC1,40µM*,28µM*,?,28%,.
COc1ccc(-n2c(=S)[nH]c3cc(C(=O)N4CCN(c5ccccc5)CC4)ccc3c2=O)c(OC)c1,-6%,-16%,8%,24%,.
Cc1cc(OCC(=O)N(C)Cc2ccccc2)ccc1Cl,17%,11%,?,46%,-3%
CCCOc1ccc(CNC(=O)C2CCN(c3nc4ccccc4nc3C(F)(F)F)CC2)cc1,1%,0%,-2%[59 µM],15%,.
NC(=O)c1sc2nc(N3CCCCC3)c3c(c2c1N)CCCC3,-13%,?,35µM*,29%,-4%
Cc1ccc(S(=O)(=O)Nc2cc(Cl)c(O)c3ncccc23)cc1,22µM*,8.9µM*,7.9µM*,79µM*,.
CCCC1OC2C[C@@H]3[C@H]4CCC5=CC(=O)C=C[C@]5(C)[C@H]4C(O)C[C@]3(C)[C@]2(C(=O)CO)O1 (some centres not stated),-6%,.,.,56%,.
CCOCCOC(=O)c1cccc(NC(=O)OCC)c1,0%,-3%,6%,24%,-3%
Cc1ccc2c(c1)nnn2C1CCN(S(=O)(=O)c2ccc(C(=O)N(C)C3CCCCC3)cc2)CC1,?,-3%,56µM*,5%,1%
CC(=O)c1ccc(NC(=O)CSc2ccsc2[N+](=O)[O-])cc1,?,35µM*,50µM*,-3%,-21%
COc1ccc(CNC(=O)c2ccccc2SCC(=O)N2CCCC2)cc1OC,-10%,-5%,45µM*,25%,-12%
O=C(Cn1nc(-c2ccccc2)c2cnc3ccccc3c21)Nc1ccccc1,-13%,-2%,10%[59 µM],8%,.
COc1ccc(C(C)NC(=O)c2ccccc2)cc1 (configuration not stated),-9%,6%,16%[59 µM],15%,.
COc1cc(S(=O)(=O)N2CCOCC2)ccc1NC(=O)COC(=O)CC12CC3CC(CC(C3)C1)C2,-20%,-2%,1.4µM*,41%,.
O=C(NCCCn1ccnc1)C1CCCN(S(=O)(=O)c2ccc(F)cc2)C1 (configuration not stated),13µM*,-11%,14%[59 µM],23%,.
O=[S+]([O-])(NC[C@H]1CCC[C@H](CN[S+](=O)([O-])c2c(F)cccc2F)C1)c1ccc2c(c1)OCCO2,-14%,.,.,.,.
COc1cccc(NC(=O)CC2NCCNC2=O)c1 (configuration not stated),-14%,5%,6%[59 µM],18%,.
SMILES,JMJD2A Tudor inh,BAZ2B block,G9a block,HP1b binding inh,L3MBTL1 block
O/N=C(\c1ccccc1)c1nccc2ccccc12,-21%,-17%,12%[59 µM],8%[57 µM],.
COc1ccc(C)cc1NC(=O)C1COc2ccccc2C1 (configuration not stated),8.9µM*,5%,-5%[59 µM],25%[57 µM],.
CC1CN(c2ccc([N+](=O)[O-])c(NCCOc3ccc(Cl)cc3)c2)CC(C)N1 (configuration not stated),32µM*,11µM*,45µM*,?,-19%
O=C(CNS(=O)(=O)c1c(Cl)cccc1Cl)OCC(=O)c1ccc[nH]1,-27%,79µM*,.,16%,-23%
Cc1cc(C(=O)C(C)Cl)c(C)n1Cc1ccco1 (configuration not stated),50µM*,?,?,?,-30%
O=[N+]([O-])c1ccc(/C=N/N=C/c2ccc([N+](=O)[O-])o2)o1,-23%,-35%,?,10%,?
O=C(O)/C=C\C(=O)Nc1ccccc1C(=O)N1CCN(c2ccc(Cl)cc2)CC1,?,-30%,-32%[2.33 µM],29%,.
O=C(CN1CCN(S(=O)(=O)c2ccc(F)c(Cl)c2)CC1)N1CCNC1=O,40µM*,-6%,0%[59 µM],21%,6%
O=C(c1ccco1)N1CCn2cccc2C1c1ccccc1 (configuration not stated),50µM*,35µM*,?,71µM*,?
CCC12CN3CC(C)(CN(C1)C3c1ccc(O)cc1O)C2=O (configuration not stated),-13%,-16%,?,13%,.
Cc1cn(CC(=O)NCC(c2ccccc2)c2ccccc2)c(=O)[nH]c1=O,?,.,.,2%,.
CCOc1ccc(Nc2sc(C(=O)c3ccc4c(c3)OCO4)c(N)c2S(=O)(=O)c2ccc(C)cc2)cc1,-27%,-21%,4%[59 µM],16%[57 µM],.
O=C1NC(c2cc(Cl)cc([N+](=O)[O-])c2O)Nc2ccccc21 (configuration not stated),?,40µM*,.,-4%,10%
CC(=O)Nc1ccc(S(=O)(=O)N2CCC(N3CCCCCC3)CC2)cc1,20µM*,-30%,40µM*,?,-3%
Cc1cc(Br)ccc1NC(=O)C1(S(=O)(=O)c2ccc(Cl)cc2)CC1,36%,42%,14%[59 µM],88%,.
C=CC1=C(C(=O)O)N2C(=O)C(NC(=O)/C(=N\O)c3csc(N)n3)C2SC1 (configuration not stated),.,.,1%[2.33 µM],.,.
COc1ccccc1C1C=C(c2ccc(Cl)cc2)Nc2nc(NS(C)(=O)=O)nn21 (configuration not stated),.,3%,50µM*,.,4%
Cc1ccc2c(c1)c(/C=C/c1cc[n+](C)cc1)c(C)n2C,?,-15%,45µM*,8%,.
COc1ccc(S(=O)(=O)N2CCN(c3ccc(F)cc3)CC2)cc1OC,2%,?,-1%,28%,-1%
O=C(NCc1cccs1)C1CCN(S(=O)(=O)c2cccs2)CC1,1%,-3%,16%[59 µM],23%,-4%
CN(c1nnc(NC(=O)Nc2ccc(Br)cc2)s1)C1CCCCC1,-1%,-5%,?,37%,.
